The source of these data is ChEMBL document CHEMBL3988442, “University of Dundee, Small-Polar-MMV Screening Library” (2021).

The target in assay [1] is T1, Aspartate--tRNA(Asp/Asn) ligase (Mycobacterium tuberculosis (strain ATCC 25618 / H37Rv)) (UniProt P9WFW3). Note: in the data most compounds retested in dose-response had high values.
T1 sequence (whole entry): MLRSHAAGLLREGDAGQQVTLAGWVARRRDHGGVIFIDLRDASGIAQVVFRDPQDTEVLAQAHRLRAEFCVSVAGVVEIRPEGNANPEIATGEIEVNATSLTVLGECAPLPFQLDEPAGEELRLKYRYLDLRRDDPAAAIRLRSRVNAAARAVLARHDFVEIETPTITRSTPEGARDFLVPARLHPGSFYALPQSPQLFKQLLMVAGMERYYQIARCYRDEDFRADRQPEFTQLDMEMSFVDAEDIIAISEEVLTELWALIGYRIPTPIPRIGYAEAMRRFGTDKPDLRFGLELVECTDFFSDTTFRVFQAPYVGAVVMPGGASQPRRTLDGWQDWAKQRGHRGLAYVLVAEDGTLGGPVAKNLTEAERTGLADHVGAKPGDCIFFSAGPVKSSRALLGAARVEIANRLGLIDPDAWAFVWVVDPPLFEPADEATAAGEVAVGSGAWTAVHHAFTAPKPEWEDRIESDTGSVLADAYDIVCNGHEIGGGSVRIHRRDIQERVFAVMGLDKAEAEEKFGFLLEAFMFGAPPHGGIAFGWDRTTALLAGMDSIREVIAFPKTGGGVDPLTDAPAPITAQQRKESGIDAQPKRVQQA
The assay can be described thus: Assay for Asp RNA synthetase-1 from Mycobacterium tuberculosis. The note with it: 30 µM. On the set-up: scale not given: direction of the effect not stated beside the values. The format is functional.

The target of assay [2] is Shiga toxin 2 (Escherichia coli O157:H7) (UniProt P09385+P09386). As to the kind of experiment: E. coli 0.157:H7 Shiga Toxin SOP - stx2 screening assay. The assay is classed as functional. On the set-up: scale not given: direction of the effect not stated beside the values. The following applies: 30 µM.

`Cc1csc(N2CCN(Cc3cnc(C)s3)CC2C)n1` (stereo not given): the Percent Effect was found to be 3.68% in assay [1] and 13.7% in assay [2].

As for `Cn1cc(CN2CCCn3cnc(CN4CCCC4=O)c3C2)cn1`, the Percent Effect in assay [1] was 2.39%; in assay [2], -3.11%.

Turning to `Cc1nc(CN2CCCC(N(C)Cc3c(C)noc3C)C2)no1` (stereo not given), the Percent Effect in assay [1] was -5.45%; in assay [2], 18.6%.

Turning to `CCn1cc(N2Cc3nc(N)ncc3C2=O)cn1`, the Percent Effect in assay [1] is -7.32%; in assay [2] it was -36.6%.

On to `Cc1cnn(CC2CCCCN2C(=O)c2ccnc(N(C)C)c2)c1` (stereo not given), for which the Percent Effect in assay [1] worked out at 1.07%; in assay [2], 16.2%.

For the compound `CCOCC(O)CN1CCN(C(=O)c2cccc(F)c2)CC1` (stereo not given), the Percent Effect in assay [1] was 0.145%; in assay [2], -5.86%.

`CCN1CCN(c2nc(C(C)C)nc3c(C)nn(CC)c23)CC1`: the Percent Effect in assay [1] was -2.11%; in assay [2] it was -52.4%.

Regarding `CCc1cnc2c(c1NCc1ccncc1)c(=O)n(C)c(=O)n2C`, the Percent Effect is -0.949% in assay [1] and -7.71% in assay [2].

With `COc1ccc(CN2CCCC3(CCN(c4ccsc4)C3=O)C2)cc1` (stereo not given), the values for the Percent Effect in assay [1] and in assay [2] were 1.46% and -4.23%, respectively.

As to `Cc1cccc(CN2CCc3nnc(CN4CCCC4=O)n3CC2)n1`, the Percent Effect was -2.89% in assay [1] and 3.17% in assay [2].

As to `Cc1cnc(CNc2c(F)cccc2-n2cccn2)o1`, the Percent Effect is -2.01% in assay [1] and -27.4% in assay [2].

As to `Cn1ncc2c1CCCC2NCc1cc(Br)cs1` (stereo not given), the Percent Effect was -1.12% in assay [1] and 7.1% in assay [2].

For the compound `CN1CCCN(C(=O)NCc2csc(Br)c2)CC1`, the values for the Percent Effect in assay [1] and in assay [2] were 0.175% and 14.5%, respectively.

Consider `CC(=O)N1CCCC(c2cnc(-c3c(C)nn(C)c3C)cn2)C1` (stereo not given), for which the Percent Effect in assay [1] was -3.49%; in assay [2], -14.1%.

For `CS(=O)(=O)NC1CCc2c(ccc(=O)n2CC2CC2)C1` (stereo not given), the Percent Effect in assay [1] is 2.4%; in assay [2], -5.71%.

Consider `CCS(=O)(=O)CCN1CCC(N(C)Cc2noc(C(C)C)n2)C1` (stereo not given), for which the Percent Effect in assay [1] is 0%; in assay [2] it was -10.7%.

On to `Cc1cccc2c1OCCC2NCc1c(C)nn(C)c1N(C)C` (stereo not given), for which the Percent Effect was 0.256% in assay [1] and 28.5% in assay [2].

In the case of `CCc1cc(NCCNc2cccnc2)n2nccc2n1`, the Percent Effect is 0.0112% in assay [1] and -5.46% in assay [2].

Regarding `COCCN1CCN(C(C)C(=O)Nc2ccnn2C(C)C)CC1` (stereo not given), the Percent Effect in assay [1] is 0.69%; in assay [2] it was -2.27%.

For the compound `CCN(CC)C(=O)Nc1cc2c(cc1SC)OCCO2`, the values for the Percent Effect in assay [1] and in assay [2] were -1.51% and 12%, respectively.

Consider `Cc1cccc(CNC(CN2CCN(C)CC2)c2ccccc2)c1` (stereo not given), for which the Percent Effect was 3.03% in assay [1] and -5.1% in assay [2].

Turning to `Cc1nn(C)c(N(C)C)c1CNC(C)c1cccc(OC(C)C)c1` (stereo not given), the Percent Effect in assay [1] was -3.06%; in assay [2], -5.32%.

`CSCC[C@H](N)C(=O)NCc1cc2n(n1)CCCN(C1CCCCC1)C2`: the Percent Effect in assay [1] was -6.77%; in assay [2], 5.19%.

Consider `Cc1ccc(C(=O)N2CCN(CCc3cccs3)CC2)c(=O)[nH]1`, for which the Percent Effect in assay [1] is -1.83%; in assay [2], -29.5%.

On to `CO[C@H]1CN(C(=O)c2ccccn2)[C@@H]2CCCO[C@H]12`, for which the Percent Effect amounted to 1.27% in assay [1] and 0.669% in assay [2].

Take `COc1ccc(F)c(CN2CCC(c3cc(O)nc(C)n3)C2)c1` (stereo not given): the Percent Effect in assay [1] was -6.3%; in assay [2] it was -8.55%.

In the case of `CCN(CC)C(=O)Cn1ccc2cc(NC(=O)C3CC3)ccc21`, the results for the Percent Effect in assay [1] and in assay [2] were -1.5% and -4.48%, respectively.

As to `Cc1ncsc1C(=O)NCCn1nc2ccccn2c1=O`, the Percent Effect is -1.86% in assay [1] and 15% in assay [2].

Consider `Cc1nc(C2CCCN(C(=O)c3ccc(N4CCCC4)nc3)C2)no1` (stereo not given), for which the Percent Effect in assay [1] is -2.58%; in assay [2], -1.41%.

Consider `CCOc1ccc(C(C)NC(=O)N2CCC(C(N)=O)CC2)cc1OC` (stereo not given), for which the Percent Effect in assay [1] is -0.725%; in assay [2], 10.2%.

For the compound `CC(=O)c1ccc(N2CCCC(CO)(CCOc3ccccc3)C2)nc1` (stereo not given), the Percent Effect in assay [1] was -2.11%; in assay [2], -9.89%.

With `CC(=O)N1CCN(C(=O)CCOc2ccc(C(C)C)cc2)CC1`, the Percent Effect in assay [1] was -2.21%; in assay [2], 38.9%.

Turning to `CN(C)S(=O)(=O)N1CCC[C@]2(C[C@@H](Oc3ccccn3)CO2)C1`, the Percent Effect in assay [1] was 3.16%; in assay [2], -10.1%.

Turning to `N#Cc1ccc(C(=O)NCCCNc2ccc(C(F)(F)F)cn2)cc1`, the Percent Effect in assay [1] is -4.52%; in assay [2] it was 28.9%.

With `O=C(CO)N1CCC(c2cncc(-c3cccc(Cl)c3)n2)CC1`, the Percent Effect in assay [1] is 4.78%; in assay [2], -9.28%.

With `Cn1cnc2c1C(COCC1CC1)CN(C(=O)Cc1ccsc1)C2` (stereo not given), the Percent Effect in assay [1] is 0.364%; in assay [2], -17.9%.

Consider `CNC(=O)CS(=O)(=O)C1CCN(S(=O)(=O)c2c(F)cccc2F)CC1`, for which the Percent Effect in assay [1] was -1.03%; in assay [2], -5.55%.

As to `O=C(CN1CCc2cncnc2C1)NCCOc1ccccc1`, the values for the Percent Effect in assay [1] and in assay [2] were 0.955% and 21.9%, respectively.

`Cc1nc[nH]c1CN1C[C@@H]2CC[C@H](C1)N(C(=O)CCNS(C)(=O)=O)C2`: the Percent Effect in assay [1] was -4.9%; in assay [2], -0.862%.

Regarding `Cc1cc2n(n1)CC(CNCc1cnn(-c3ccccc3)c1)CN2` (stereo not given), the Percent Effect in assay [1] was -1.15%; in assay [2] it was 7.05%.

Take `Cc1noc(C)c1CN(C)CC1CCCN1c1cccnn1` (stereo not given): the Percent Effect in assay [1] was -1.56%; in assay [2] it was 14.9%.

Take `CCCc1n[nH]c(C2CN(C(=O)c3ccco3)CCO2)n1` (stereo not given): the values for the Percent Effect in assay [1] and in assay [2] were -0.955% and 8.05%, respectively.

As to `Cc1nnc([C@@H]2CC[C@@H]3[C@@H](CCN3S(=O)(=O)c3cccnc3)O2)o1`, the Percent Effect came to 7.29% in assay [1] and 8.32% in assay [2].

Regarding `Cc1noc(C2CCN(C(=O)c3ccc(N(C)C)nc3)CC2)n1`, the Percent Effect was -4.17% in assay [1] and -12.5% in assay [2].

Consider `CCn1cnnc1C1CCN(C(=O)c2ccc3cc[nH]c3c2)CC1`, for which the Percent Effect was -3% in assay [1] and -9.96% in assay [2].

Turning to `NC(=O)c1ccc(OCC(=O)N2CCCC(n3cccn3)C2)cc1` (stereo not given), the Percent Effect in assay [1] is -4.7%; in assay [2] it was 26%.

`CC(C)c1nnc2n1CCN(C(=O)c1ccc(CN(C)C)cc1)C2`: the values for the Percent Effect in assay [1] and in assay [2] were -0.75% and 17.3%, respectively.

Turning to `CC(C)(C)c1nnc(CN2CCN(CC(O)c3ccccc3)CC2)o1` (stereo not given), the values for the Percent Effect in assay [1] and in assay [2] were -8.31% and 10.2%, respectively.

Take `CCn1c(Nc2ccccc2OC)nc2c(C)nn(C)c2c1=O`: the Percent Effect in assay [1] was -3.4%; in assay [2] it was -16.8%.

Consider `Cc1nc(CCCNC(=O)C2CC(=O)N(C(C)(C)C)C2)sc1C` (stereo not given), for which the figures for the Percent Effect in assay [1] and in assay [2] were -1.3% and -11.5%, respectively.
